# D2 antagonist – antagonists of human D2 dopamine receptor | P14416 | HEK293 TREx D2 cells, calcium flux, dopamine EC80 | inhibition, % at 10 µM | actives 2% (n = 340,000) | AID 485344; in the data active means inhibition above about 30%; inactive means below that, where a call was filed; further: 0% is about no effect
#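 Inhibition of EC80 dopamine-driven calcium flux, recorded kinetically, defines activity here; cells are a tetracycline-induced HEK293 T-REx line expressing force-coupled D2.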
# D2 PAM-1 – potentiates the human D2 dopamine receptor allosterically. actives 0.23% (n = 360,000). DiscoveRx D2 beta-arrestin cells, luminescence, 90 min; 100% = 57 uM dopamine signal. P14416. potentiation, % (no concentration beside the values); in the data active means potentiation above about 50%; inconclusive means mostly about 30% to 49%
#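 PathHunter beta-arrestin assay in DiscoveRx D2 cells. Compounds were added with an EC20 of dopamine (50 nM final) for 90 min at 37 deg C. Luminescence was read 1 h after detection reagent, with 57 uM dopamine as the EC100 control.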
# B2AR arrestin – agonists driving beta-arrestin recruitment to human beta2-adrenergic receptor | beta-arrestin recruitment to beta2AR, cell-based reporter | Potency, µM (titrated, usually from 46.1 µM), inactives show at the highest dose activation, actives largely listed as activators | actives 0.02% (n = 330,000) | P07550;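 further: potency means the concentration at half of the fitted maximal effect; 0% = DMSO controls and full agonism = EC100 isoproterenol or metaproterenol; nearly all actives have a fitted effect of over 65% in size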
# Target sequence (P07550 whole entry, looked up): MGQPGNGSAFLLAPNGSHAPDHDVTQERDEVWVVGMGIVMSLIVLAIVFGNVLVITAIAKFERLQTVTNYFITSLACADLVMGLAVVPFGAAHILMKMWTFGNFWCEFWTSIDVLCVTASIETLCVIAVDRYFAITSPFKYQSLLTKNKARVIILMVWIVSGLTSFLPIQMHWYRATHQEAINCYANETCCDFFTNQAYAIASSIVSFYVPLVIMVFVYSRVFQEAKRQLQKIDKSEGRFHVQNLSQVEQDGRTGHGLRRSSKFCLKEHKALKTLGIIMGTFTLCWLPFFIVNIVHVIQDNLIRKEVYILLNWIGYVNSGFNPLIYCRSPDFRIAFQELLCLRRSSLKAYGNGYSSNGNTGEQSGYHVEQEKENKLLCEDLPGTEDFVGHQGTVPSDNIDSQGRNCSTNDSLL
# D2 PAM-2 – D2 dopamine receptor (human) potentiation; P14416; potentiation, % at 10 µM; HEK293 T-REx D2, calcium flux, EC20 dopamine potentiation; actives 0.34% (n = 340,000);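 active means potentiation over 3 SD above the plate norm, cut at about 30% in these data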; further: 0% is about no effect
#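 Tetracycline-induced Hek293 Trex D2 cells, force-coupled to calcium, loaded with no-wash calcium dye. Compound added with 180 s kinetic read for agonism, then EC20 dopamine and a further 180 s read for potentiation.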
# D2 ag-1 – D2 dopamine receptor (human) agonism; P14416; HEK293 T-REx D2 cells, calcium flux agonist mode; activation, % at 2 µM; actives 0.53% (n = 340,000); AID 485358;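 active means activation over 3 SD above normal in the single-dose calcium agonist read, cut at about 30% in these data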; further: 0% is about no effect
#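 Calcium-flux readout, 1 cycle/sec over 180 s following compound pin transfer, in inducible HEK293 Trex D2 cells (force-coupled); dopamine controls included. Positive calcium responses during this window marked compounds as potential agonists.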
# D2 ag-2 – agonists of human D2 dopamine receptor (beta-arrestin). DiscoveRx PathHunter D2 beta-arrestin, luminescence, 90 min; 100% = 57 uM dopamine signal. activation, % (no concentration beside the values). actives 0.084% (n = 360,000). P14416; in the data active means activation above about 40%; inconclusive means between about 15% and that limit
#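 DiscoveRx PathHunter D2 beta-arrestin cells (2,100/well) attached overnight, then compound-stimulated 90 min at 37 C in HBSS/10 mM HEPES/0.1% Tween-20 buffer; beta-galactosidase complementation read by luminescence after 1 h at ambient temperature. Dopamine 57 uM final (EC100) as control.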
# D3 ag – D3 receptor agonism confirmed, beta-arrestin readout; AID 720506; shares compounds with D2 ag-1; Potency, µM (top dose mostly 76.9 µM), inactives show at the highest dose activation, actives largely listed as activators; actives 4% (n = 2,300); DiscoveRx D3 beta-arrestin cells, luminescence, 90 min;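 further: potency means the concentration at half of the fitted maximal effect; 100% = dopamine control response; nearly all actives have a fitted effect of over 70% in size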
# D2 ag-3 – D2 receptor agonism, beta-arrestin counterscreen; DiscoveRx PathHunter D2 beta-arrestin, luminescence, 90 min; response scale: percent relative to full dopamine signal; shares compounds with D2 ag-1; AID 720507; actives 5.9% (n = 2,300); Potency, µM (series often up to 76.9 µM), inactives show top-dose activation, usual class: activators; further: potency means the concentration at half of the fitted maximal effect; % of control where 0% means no effect; nearly all actives have a fitted effect of over 70% in size
# Numbers without * were called inactive; ? = inconclusive; nt = no result given. Compounds with a hit are over-represented: about 2.4% of the library has one in this group of screens. Unless noted, the call rests on the fitted dose curve; in most records, active means well fitted activation curve with a large enough effect; inconclusive means small, poorly fitted or top-dose-only effect; inactive means flat fitted curve, though single readings scatter.
SMILES,D2 antagonist,D2 PAM-1,B2AR arrestin,D2 PAM-2,D2 ag-1,D2 ag-2,D3 ag,D2 ag-3
Cn1c(=O)c2[nH]c(N3CCN(c4ccccn4)CC3)nc2n(C)c1=O,7,nt,-1%,4,3,nt,-2%,2%
O=C(CSc1nncs1)NNC(=O)c1ccccc1Br,nt,1,0%,nt,nt,-2,nt,nt
Cc1ccccc1Cc1n[nH]c(=S)n1N,18,-1,-3%,11,2,-5,nt,nt
O=C(CSc1c2c(nc3cc(Cl)ccc13)CCCC2)N1CCN(c2ccccc2)CC1,nt,nt,nt,4,0,nt,nt,nt
Cn1c(=N)n(CC(=O)C(C)(C)C)c2ccccc21,17,-33,0%,9,0,-4,nt,nt
CCN1CC2=C(OC(N)=C(C#N)C2c2cccs2)/C(=C/c2cccs2)C1 (centres undefined),nt,-28,-1%,nt,nt,-2,2%,0%
COc1cccc(CN(C)C(=O)c2cccc(S(=O)(=O)N3CCN(Cc4ccccc4)CC3)c2)c1OC,0,-12,0%,0,2,-3,29%,20%
Cc1cccc(Nc2nc(N3CCOCC3)nc(N3CCOCC3)n2)c1,7,-8,0%,5,0,-2,nt,nt
O=c1cc(CN2CCN(c3ccc(O)cc3)CC2)nc2scc(-c3ccccc3)n12,8,-1,0%,-7,28,10,35µM*,18%
CCOc1ccc(S(=O)(=O)Nc2cccc(C(=O)N3CCN(c4cccc(OC)c4)CC3)c2)cc1,nt,-20,-1%,nt,nt,?,?,25%
Cc1[nH]n(-c2ccc(F)cc2)c(=O)c1/C=N/c1sc2c(c1C#N)CCCC2,11,-13,0%,-13,53*,5,?,15%
Cc1cc(C(F)F)n2nc(C(=O)Nc3cc(C)on3)nc2n1,-18,-14,1%,4,0,0,-9%,-4%
COc1ccc(Cn2c(O)c(C=Nc3ccc(OC)cc3)c3ccccc3c2=O)cc1,-6,-2,0%,11,2,1,nt,nt
CCCc1ccc(OCC(O)CN2CCN(c3ccccc3)CC2)cc1 (centres undefined),69*,-7,0%,-26,62*,?,-6%,?
COc1ccc(CCNC(=O)CCc2c(C)nc3cc(-c4cccc(F)c4)nn3c2C)cc1OC,nt,nt,nt,1,0,nt,nt,nt
O=C(c1cccs1)N1CCN(Cc2ccccn2)CC1,52*,-1,0%,-11,78*,-1,?,?
CCC(C)Sc1nc2c(c(=O)[nH]c(=O)n2C)n1CCc1ccccc1 (centres undefined),-28,-11,0%,17,1,2,nt,nt
O=c1[nH]cc(NCCc2ccccc2)c(=O)[nH]1,-19,-3,0%,-14,38*,0,11%,13%
CN1CCN(C(=S)c2ccc(-c3cccc([N+](=O)[O-])c3)o2)CC1,0,-12,0%,0,-1,-2,nt,nt
S=C(Nc1ccc(Oc2ccccc2)cc1)N1CCN(c2ccccn2)CC1,-31,0,-1%,7,13,1,18%,4%
CNC(=O)N(O)C1N(/N=C/c2cc(Br)ccc2O)C(=S)SC1(C)C (centres undefined),50*,12,0%,-19,48*,59*,-8%,?
Cc1ccc(/C=N/c2sc3c(c2C#N)CCCCC3)o1,nt,-3,0%,nt,nt,14,?,29%
O=C(CCN1CCN(c2ccccc2)CC1)N/N=C/c1ccc(O)c(O)c1O,78*,7,0%,-24,83*,11,?,32µM*
CC(NC(=O)C1CCCN1C(=O)OC(C)(C)C)C(=O)OCc1ccccc1 (centres undefined),nt,1,nt,nt,nt,-5,nt,nt
CC(C)OC(=O)C(CC(=O)O)N1CCOCC1 (centres undefined),2,13,6%,0,-1,2,nt,nt
SMILES,D2 antagonist,D2 PAM-1,B2AR arrestin,D2 PAM-2,D2 ag-1,D2 ag-2,D3 ag,D2 ag-3
CCC(C)CNC(=O)c1cccc(OC2CCN(CC(C)(C)C)CC2)c1 (centres undefined),nt,-3,nt,nt,nt,-4,nt,nt
Cc1ccc(CSC2=NCCN2S(=O)(=O)c2ccc(C)cc2)cc1,nt,-7,nt,nt,nt,-2,nt,nt
COc1ccc(CNCC(O)(c2ccc(F)cc2)c2ccc(F)cc2)cc1,-2,-15,1%,10,1,5,nt,nt
CCOCc1c(C(=O)N2CCN(CCOc3ccc(Cl)cc3)CC2)oc2ccccc12,7,-21,0%,0,13,4,nt,nt
O=C(O)CN1C(c2ccccc2)=Nc2ccc(Br)cc2C1c1ccccc1 (centres undefined),2,-18,0%,9,0,0,nt,nt
COc1cccc(-n2c(CN3CCN(c4ccccn4)CC3)nc3ccc([N+](=O)[O-])cc3c2=O)c1,7,-10,0%,-17,28,-1,-3%,3%
CCN(CC)S(=O)(=O)c1ccc(NC(=S)NC(=O)C(C)C)cc1,0,-23,0%,10,9,-4,nt,nt
CC(C)(C)C(=O)Nc1ccc(F)cc1[N+](=O)[O-],7,-13,0%,-2,32*,-3,?,1%
CS(=O)(=O)N1CCc2cc(C(=O)N3CCCCC3)ccc21,4,-4,-1%,-5,0,2,nt,nt
Cc1ccc(S(=O)(=O)N2CCN(C(=O)COC(=O)/C=C/c3ccc(F)cc3)CC2)c(C)c1,3,-11,0%,5,0,1,nt,nt
C=CCN(CC=C)CCOc1ccccc1,-12,-23,0%,-24,53*,-2,3%,8%
Cc1nnc(NC(=O)CCC(=O)N2CCN(CCOc3cccc4ccccc34)CC2)s1,52*,-22,-1%,-24,55*,?,?,?
COC(=O)c1ccc(S(=O)(=O)NCCSc2nnc3c4ccccc4n(C)c3n2)cc1,28,-8,0%,6,-1,-1,17%,9%

# High-throughput results (PubChem BioAssay)
